Source: PubChem
This is one part of a sample in which hits are shown more often than they occur.
CHX counter = Cycloheximide Counterscreen for Small Molecule Inhibitors of Shiga Toxin. hit rate 12% among 300,000. max response, %. cell reporter, cycloheximide protein synthesis inhibition counterscreen; in the data active = max response mostly above about 13%, no sharp cut-off; inactive = mostly below about 14%; note: read at 38.3 µM for the half of the compounds with a filed dose
AmpC detergent = qHTS Inhibitors of AmpC Beta-Lactamase (assay with detergent); hit rate 0.041% among 370,000; AmpC hydrolysis of nitrocefin, absorbance 480 nm, 0.01% Triton; P00811; Potency, µM (titrated, usually from 114 µM), hits mostly inhibitors; note: nearly all actives have a fitted effect of over 25% in size
Target sequence (P00811 whole entry, looked up): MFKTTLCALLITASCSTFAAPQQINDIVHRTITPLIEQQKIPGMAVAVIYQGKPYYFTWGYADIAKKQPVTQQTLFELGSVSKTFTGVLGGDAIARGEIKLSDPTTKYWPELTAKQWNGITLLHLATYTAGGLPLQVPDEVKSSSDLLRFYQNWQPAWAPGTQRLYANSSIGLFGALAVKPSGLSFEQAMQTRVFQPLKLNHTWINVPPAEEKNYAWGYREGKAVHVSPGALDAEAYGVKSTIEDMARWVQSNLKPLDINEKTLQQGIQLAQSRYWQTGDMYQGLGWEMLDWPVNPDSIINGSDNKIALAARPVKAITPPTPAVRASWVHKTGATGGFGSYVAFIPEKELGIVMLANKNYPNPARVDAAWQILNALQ
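AmpC (5.3 nM in the dispensed reagent) in 20 mM phosphate pH 7.0 with 0.01% (detergent screen) or 0.0001% Triton X-100 was preincubated with compounds for 15 min at room temperature. Nitrocefin was then added from an 800 uM solution, and hydrolysis was followed at 480 nm.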
AMA1 RON2 block = qHTS for Inhibitors of AMA1-RON; Towards Development of Antimalarial Drug Lead: Primary Screen; Potency, µM (series often up to 58.2 µM), hits mostly inhibitors; AlphaScreen AMA1-biotinylated RON2 peptide binding; hit rate 0.2% among 360,000; AID 720542, 2013; note: nearly all actives have a fitted effect of over 45% in size
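AMA1 (3D7) with his tag at 25 nM final met compounds first, then biotinylated RON2 peptide at 25 nM; detection used donor plus acceptor beads, 10 µg/mL apiece, read by AlphaScreen after 30 min at room temperature.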
AmpC no deterg = qHTS Inhibitors of AmpC Beta-Lactamase (assay without detergent) | AmpC nitrocefin hydrolysis, absorbance 480 nm, 0.0001% Triton | Potency, µM (titrated, usually from 57.1 µM), usual class: inhibitors | P00811 | hit rate 0.52% among 330,000; note: nearly all actives have a fitted effect of over 20% in size
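AmpC (5.3 nM in the dispensed reagent) in 20 mM phosphate pH 7.0 with 0.01% (detergent screen) or 0.0001% Triton X-100 was preincubated with compounds for 15 min at room temperature. Nitrocefin was then added from an 800 uM solution, and hydrolysis was followed at 480 nm.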
SARS PLP yeast = qHTS of Yeast-based Assay for SARS-CoV PLP; hit rate 0.19% among 330,000; S. cerevisiae expressing SARS-CoV PLpro, growth rescue; Potency, µM (series often up to 32.9 µM), most hits filed as activators; calls by dose curve; note: nearly all actives have a fitted effect of over 55% in size
Shiga toxin inh = A qHTS for Small Molecule Inhibitors of Shiga Toxin; inhibition, % at 38.7 µM; hit rate 9.2% among 290,000; AID 2315, 2010; Vero cells, Shiga toxin protein synthesis inhibition reporter; in the data active = inhibition mostly above about 28%, no sharp cut-off; inactive = mostly below about 43%
Hits are given with their value; [ ] = remark or other dose. Unless noted, calls come from the whole dose curve; as a rule, active = well fitted curve in the direction sought with a large enough effect; inconclusive = small, poorly fitted or top-dose-only effect, or another doubt; inactive = no such curve, though single readings can be large; an effect the other way counts as inactive or inconclusive.

Results for Cc1ccc(NC(=O)Cc2cccs2)cc1Cl ?
CHX counter: 38; AmpC detergent: inactive; AMA1 RON2 block: inactive; AmpC no deterg: inactive; SARS PLP yeast: inactive; Shiga toxin inh: 50

Results for COc1ccc(-c2noc(N3CCC(C(=O)NCc4ccc(Cl)cc4)CC3)n2)cc1 ?
CHX counter: inactive; AmpC detergent: inactive; AMA1 RON2 block: inactive; AmpC no deterg: inactive; SARS PLP yeast: inactive; Shiga toxin inh: inactive

Results for CC(=NC1CCCCC1)c1ccc(O)cc1O ?
AMA1 RON2 block: inactive

Results for COc1ccc(Cl)cc1NC(=O)c1cccc(-n2cnnn2)c1 ?
AmpC detergent: inactive; AMA1 RON2 block: inactive; AmpC no deterg: inactive; SARS PLP yeast: inactive

Results for CCCc1nc(Nc2nc3ccccc3o2)nc(C)c1C(=O)OCC ?
CHX counter: 61; AmpC detergent: inconclusive; AMA1 RON2 block: inactive; AmpC no deterg: inactive; SARS PLP yeast: inactive; Shiga toxin inh: 129

Results for CC1=C(C(=O)N2CCCC(CCC(=O)NCc3ccccc3F)C2)OCCO1 (stereo not given) ?
CHX counter: inactive; AmpC detergent: inactive; AMA1 RON2 block: inactive; AmpC no deterg: inactive; SARS PLP yeast: inactive; Shiga toxin inh: inactive

What do the screens show for `Cc1ccc(NC(=O)CCC(=O)N/N=C/c2ccc([N+](=O)[O-])o2)cc1C`?
CHX counter: inactive; AmpC detergent: inactive; AMA1 RON2 block: inactive; AmpC no deterg: inactive; SARS PLP yeast: inactive; Shiga toxin inh: inactive

What do the screens show for `CC1CCCN(C(=O)CSc2nnc(-c3cccs3)o2)C1` (stereo not given)?
CHX counter: 39; AmpC detergent: inactive; AMA1 RON2 block: inactive; AmpC no deterg: inactive; SARS PLP yeast: inactive; Shiga toxin inh: 64

Results for C=CCc1cc(F)c(S(=O)(=O)N2CCN(S(=O)(=O)c3ccc4c(c3)OCCO4)CC2)cc1F ?
CHX counter: inactive; Shiga toxin inh: inactive

Results for Cc1ccc(SCCc2cc[n+](CC(=O)c3ccccc3)cc2)cc1 ?
CHX counter: 51; AmpC detergent: inactive; AMA1 RON2 block: inactive; AmpC no deterg: inactive; SARS PLP yeast: inactive; Shiga toxin inh: 125

How did Cc1nnsc1C(=O)N1CCCC(N2CCN(c3ccc(F)cc3)CC2)C1 (stereo not given) do in these assays?
CHX counter: inactive; AmpC detergent: inactive; AMA1 RON2 block: inactive; AmpC no deterg: inactive; SARS PLP yeast: 0.71µM; Shiga toxin inh: inactive

How did C=CCn1c(CNC(=O)c2ccco2)nnc1SCC(=O)c1ccccc1 do in these assays?
CHX counter: 12; AmpC detergent: inactive; AMA1 RON2 block: inactive; AmpC no deterg: inactive[2.29 µM]; SARS PLP yeast: inactive; Shiga toxin inh: inactive

Results for O=C(CSc1nc2ccccc2s1)N1CCOCC1 ?
CHX counter: 29; AmpC detergent: inactive; AMA1 RON2 block: inactive; AmpC no deterg: inactive; SARS PLP yeast: inactive; Shiga toxin inh: active

How did COc1ccc(OC)c(Nc2nc(-c3sc(C)nc3C)cs2)c1 do in these assays?
CHX counter: inactive; AmpC detergent: inactive; AMA1 RON2 block: inconclusive; AmpC no deterg: inactive; SARS PLP yeast: inactive; Shiga toxin inh: inactive

How did CNC(=O)c1nc(C)c(C2(C)CC(c3ccccc3)=NO2)s1 (stereo not given) do in these assays?
CHX counter: inactive; AmpC detergent: inactive; AMA1 RON2 block: inactive; AmpC no deterg: inactive; SARS PLP yeast: inactive; Shiga toxin inh: inactive

What do the screens show for `CSc1nc2sc3c(c2c(=O)n1C)CCC(C)C3` (stereo not given)?
CHX counter: 22; AmpC detergent: inactive; AMA1 RON2 block: inactive; AmpC no deterg: inactive; SARS PLP yeast: inactive; Shiga toxin inh: inactive

How did COc1cc(C(C)=O)ccc1OCc1cc(C(=O)N2CCSCC2)no1 do in these assays?
CHX counter: inactive; AmpC detergent: inconclusive; AMA1 RON2 block: inactive; AmpC no deterg: inactive; Shiga toxin inh: inactive

What do the screens show for `COc1cccc(NC(=O)c2cc(=O)c3ccccc3o2)c1`?
CHX counter: 19; AmpC detergent: inactive; AMA1 RON2 block: inactive; AmpC no deterg: inactive; SARS PLP yeast: inactive; Shiga toxin inh: 47

How did O=c1c2c(nc3n1CCCCC3)sc1c(O)c(Br)ccc12 do in these assays?
CHX counter: 16.1; AmpC detergent: inactive; AMA1 RON2 block: inactive; AmpC no deterg: inactive; SARS PLP yeast: inactive; Shiga toxin inh: inactive

How did O=C(NNc1nc(-c2ccccc2)cs1)c1cccs1 do in these assays?
CHX counter: inactive; AmpC detergent: inactive; AMA1 RON2 block: inactive; AmpC no deterg: 8.9µM; SARS PLP yeast: inactive; Shiga toxin inh: inactive

How did Cc1cc(C)n2nc(C(=O)Nc3cccnc3)nc2n1 do in these assays?
CHX counter: inactive; AmpC detergent: inactive; AMA1 RON2 block: inactive; AmpC no deterg: inactive; SARS PLP yeast: inactive; Shiga toxin inh: inactive

Results for O=c1cc(CSc2ccc([N+](=O)[O-])cc2)nc2sccn12 ?
CHX counter: inactive; AmpC detergent: inactive; AMA1 RON2 block: inactive; AmpC no deterg: inactive; SARS PLP yeast: inactive; Shiga toxin inh: 68.2

How did COc1ccc(-c2nnc(SCC3CCCO3)n2C)cc1 (stereo not given) do in these assays?
CHX counter: 38; AmpC detergent: inactive; AMA1 RON2 block: inactive; AmpC no deterg: inactive; SARS PLP yeast: inactive; Shiga toxin inh: inactive

Results for CC(C)OC(=O)/C(=C/c1ccc(Br)cc1)NC(=O)c1ccco1 ?
CHX counter: inactive; AmpC detergent: inactive; AMA1 RON2 block: inactive; AmpC no deterg: inactive; SARS PLP yeast: inactive; Shiga toxin inh: inactive

What do the screens show for `C=CCn1c(SCC(=O)Nc2ccc(C(=O)O)cc2)nnc1-c1cccnc1`?
CHX counter: inactive; AmpC detergent: inactive; AMA1 RON2 block: inactive; AmpC no deterg: inactive; SARS PLP yeast: inactive; Shiga toxin inh: inactive

What do the screens show for `O=C(Cn1cc(C(F)(F)F)ccc1=O)NCc1ccc(F)cc1`?
CHX counter: 29.3; AmpC detergent: inactive; AMA1 RON2 block: inactive; AmpC no deterg: inactive; SARS PLP yeast: inactive; Shiga toxin inh: 36.1

Results for O=C(c1cccc2c1-c1ccccc1C2)N1CCCCC1 ?
CHX counter: inactive; AmpC detergent: inactive; AMA1 RON2 block: inactive; AmpC no deterg: inactive; SARS PLP yeast: inactive; Shiga toxin inh: inactive

How did Cc1ccccc1Nc1c(C)c(C)nc2ncnn12 do in these assays?
CHX counter: inactive; AmpC detergent: inconclusive; AMA1 RON2 block: inactive; AmpC no deterg: inactive; SARS PLP yeast: inactive

How did O=C(NCCc1ccccc1)c1ccc(NC(=O)c2cccnc2)cc1 do in these assays?
CHX counter: 23; AmpC detergent: inactive; AMA1 RON2 block: inactive; AmpC no deterg: inactive; SARS PLP yeast: inactive; Shiga toxin inh: 37
